A short description of experiment [1]: qHTS assay to identify aromatase inhibitors - cell viability counter screen (AID 743084).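 Further: cells stimulated with testosterone during compound exposure; nearly all actives have a fitted effect of over 55% in size.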 Further: potency means the concentration at half of the fitted maximal effect. In general terms: In qHTS, concentration-response curves come from the screen itself.
Experiment [2] can be described thus: qHTS assay to identify small molecule that activate the aryl hydrocarbon receptor (AhR) signaling pathway - cell viability counter screen (AID 743086).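 Further: HepG2 liver cells carrying the AhR DRE luciferase reporter; series mostly up to about 70 µM; nearly all actives have a fitted effect of over 45% in size.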 In short, it runs like this:
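HepG2-AhR-luc (HG2L7.5c1) cells, 4000/well, treated 24 h at 37 C with compound; viability measured as CellTiter-Fluor fluorescence after 30 min in the same wells as the luciferase read.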

Experiment [3] has as its target Peroxisome proliferator-activated receptor gamma (Homo sapiens) (UniProt P37231). Description: qHTS assay to identify small molecule antagonists of the peroxisome proliferator-activated receptor gamma (PPARg) signaling pathway (AID 743191; calls by dose curve; further: nearly all actives have a fitted effect of over 30% in size; further: potency means the concentration at half of the fitted maximal effect). In short, it runs like this: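 GeneBLAzer PPARg UAS-bla HEK293H cells, 5 h post-plating, exposed to compounds 17 h at 37C. LiveBLAzer B/G FRET substrate added for 1 h at room temperature; beta-lactamase reporter read by fluorescence intensity.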

Experiment [4] is described as follows: qHTS assay for small molecule agonists of the antioxidant response element (ARE) signaling pathway - cell viability counter screen (AID 743203; calls by dose curve; further: nearly all actives have a fitted effect of over 55% in size; further: potency means the concentration at half of the fitted maximal effect). In short, it runs like this: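 Viability counter screen: CellTiter-Glo luminescence, read after 30 min at room temperature, in ARE-bla HepG2 wells. Compound exposure lasted 16 h at 37C/5% CO2, following a 5 h pre-incubation of the cells after plating.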

Experiment [5] in a line: qHTS assay to identify small molecule agonists of the peroxisome proliferator-activated receptor delta (PPARd) signaling pathway - cell viability counter screen (AID 743211). Further: nearly all actives have a fitted effect of over 55% in size. Further: potency means the concentration at half of the fitted maximal effect. The procedure, abridged: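 Read-out: CellTiter-Glo luminescence, 30 min RT, measured in the same wells as the beta-lactamase reporter. Cells: GeneBLAzer PPAR delta UAS-bla HEK293H, 3000 cells/well, compound exposure 17 h at 37C.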

The target in experiment [6] is Bile acid receptor (Homo sapiens) (UniProt Q96RI1). As to the kind of experiment: qHTS assay to identify small molecule agonists of the farnesoid-X-receptor (FXR) signaling pathway (AID 743220; active means well fitted activation curve with a large enough effect in the signal ratio in the repeat runs, not every such curve was filed as active; the % refers to the signal ratio). The procedure, abridged:
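FXR-UAS-bla HEK 293T cells carrying a UAS-driven beta-lactamase reporter were plated for 5 h at 37C/5% CO2, then exposed to DMSO-dissolved Tox21 10K compounds for 16 h at 37C. A LiveBLAzer B/G FRET substrate was loaded for 2 h at room temperature before fluorescence reading.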

Experiment [7] is described as follows: qHTS assay to identify small molecule antagonists of the farnesoid-X-receptor (FXR) signaling pathway - cell viability counter screen (AID 743221; active means well fitted cell-killing curve with a large enough effect in the repeat runs, not every such curve was filed as active; further: nearly all actives have a fitted effect of over 50% in size; further: potency means the concentration at half of the fitted maximal effect). In short, it runs like this:
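HEK 293T FXR-bla cells, 5 h pre-incubation; compound + CDCA 50 uM final, 16 h, 37 C; beta-lactamase FRET read first, then CellTiter-Glo luminescence, 30 min RT.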

Experiment [8] addresses Aryl hydrocarbon receptor (Homo sapiens) (UniProt P35869). Description: qHTS assay to identify small molecule that activate the aryl hydrocarbon receptor (AhR) signaling pathway (AID 743085).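 Further: HG2L7.5c1 human HepG2 liver cells with stably integrated DRE-driven firefly reporter; series mostly up to about 70 µM; nearly all actives have a fitted effect of over 15% in size.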 The procedure, abridged: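 Luminescence read-out: ONE-Glo reagent, 30 min at room temperature, in HG2L7.5c1 HepG2 reporter cells treated 24 h at 37C. Viability was measured beforehand by CellTiter-Fluor fluorescence after 30 min at 37C.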

Experiment [9] is described as follows: qHTS assay to identify small molecule antagonists of the peroxisome proliferator-activated receptor gamma (PPARg) signaling pathway - cell viability counter screen (AID 743194). Further: nearly all actives have a fitted effect of over 55% in size. Further: potency means the concentration at half of the fitted maximal effect. The note with it: Potency: co-treated with 50 nM rosiglitazone. The procedure, abridged: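 Cytotoxicity counter screen in PPARg-bla HEK293H cells, same wells as reporter assay. Compounds plus 50 nM rosiglitazone (final) for 17 h at 37 C, then viability read by CellTiter-Glo luminescence.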

A short description of experiment [10]: qHTS assay to identify small molecule agonists of the farnesoid-X-receptor (FXR) signaling pathway - cell viability counter screen (AID 743218). Further: nearly all actives have a fitted effect of over 45% in size. Further: potency means the concentration at half of the fitted maximal effect. In short, it runs like this: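 Viability counter screen in the same wells: CellTiter-Glo luminescence, 30 min room-temperature incubation, measured after the beta-lactamase read. Cells were GeneBLAzer FXR-UAS-bla HEK 293T, compound-treated 16 h at 37C.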

Experiment [11] concerns the target Peroxisome proliferator-activated receptor gamma (Homo sapiens) (UniProt P37231). As to the kind of experiment: qHTS assay to identify small molecule agonists of the peroxisome proliferator-activated receptor gamma (PPARg) signaling pathway (AID 743094; active means well fitted activation curve with a large enough effect in the signal ratio in the repeat runs, not every such curve was filed as active; the % refers to the signal ratio; further: potency means the concentration at half of the fitted maximal effect). The procedure, abridged: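 Agonist activity was taken from a beta-lactamase reporter (FRET substrate, 1 h at room temperature) in HEK293H cells carrying a PPARg UAS-bla construct. Compounds in DMSO were incubated 17 h at 37C after a 5 h cell pre-incubation.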

Experiment [12] can be described thus: qHTS assay for small molecule activators of the heat shock response signaling pathway - cell viability counter screen (AID 743209). Further: nearly all actives have a fitted effect of over 50% in size. In short, it runs like this:
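Cytotoxicity counter screen run in the same wells as the heat-shock bla reporter assay: HeLa HSE-bla cells, 5 h compound exposure at 37 C, viability read by CellTiter-Glo luminescence.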

Experiment [13] can be described thus: qHTS assay for small molecule activators of the heat shock response signaling pathway (AID 743210; active means well fitted activation curve with a large enough effect in the signal ratio in the repeat runs, with a control signal flat, not every such curve was filed as active; the % refers to the signal ratio; further: series mostly up to about 63 µM). The procedure, abridged: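 Beta-lactamase reporter read-out: FRET substrate fluorescence after 2.5 h at RT, following 5 h compound treatment at 37 C of HeLa cells carrying HSE-driven bla reporter; quantitative HTS format.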
The target of experiment [14] is Peroxisome proliferator-activated receptor delta (Homo sapiens) (UniProt Q03181). Description: qHTS assay to identify small molecule agonists of the peroxisome proliferator-activated receptor delta (PPARd) signaling pathway (AID 743212; calls by dose curve). In short, it runs like this:
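Read-out: beta-lactamase FRET fluorescence after 2 h room-temperature incubation with LiveBLAzer B/G substrate. Cells were HEK293H carrying a UAS-bla reporter for PPARd, treated at 37 C with DMSO-dissolved compounds.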

A short description of experiment [15]: qHTS assay to identify small molecule antagonists of the peroxisome proliferator-activated receptor delta (PPARd) signaling pathway - cell viability counter screen (AID 743213). Further: nearly all actives have a fitted effect of over 50% in size. The procedure, abridged:
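PPARd-bla HEK293H cells (3000/well) got compound plus 300 nM L165041 agonist for 17 h at 37 C. Viability in the same wells came from CellTiter-Glo luminescence after 30 min at room temperature.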

In experiment [16] the target is Peroxisome proliferator-activated receptor delta (Homo sapiens) (UniProt Q03181). As to the kind of experiment: qHTS assay to identify small molecule antagonists of the peroxisome proliferator-activated receptor delta (PPARd) signaling pathway (AID 743215; active means well fitted inhibition curve with a large enough effect in the signal ratio in the repeat runs, not every such curve was filed as active; the % refers to the signal ratio;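 further: cells stimulated with agonist L165041 at 300 nM final during compound exposure; series mostly up to about 62 µM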). In short, it runs like this:
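Agonist L165041 (300 nM final) added with compound to PPARd-bla HEK293H UAS-bla reporter cells; 17 h incubation at 37 C. Read-out: LiveBLAzer FRET substrate, 2 h at room temperature, fluorescence intensity.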

Experiment [17] is described as follows: qHTS assay for small molecule agonists of the antioxidant response element (ARE) signaling pathway (AID 743202; active means well fitted activation curve with a large enough effect in the signal ratio in the repeat runs, not every such curve was filed as active; the % refers to the signal ratio; further: potency means the concentration at half of the fitted maximal effect). The procedure, abridged: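 HepG2 ARE-bla reporter line, 2,000 cells/well; 5 h preincubation 37 C/5% CO2; compound (DMSO) 16 h 37 C; B/G FRET substrate 2 h RT; fluorescence intensity.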
The target of experiment [18] is Bile acid receptor (Homo sapiens) (UniProt Q96RI1). Description: qHTS assay to identify small molecule antagonists of the farnesoid-X-receptor (FXR) signaling pathway (AID 743217; active means well fitted inhibition curve with a large enough effect in the signal ratio in the repeat runs, not every such curve was filed as active; the % refers to the signal ratio; further: potency means the concentration at half of the fitted maximal effect). In short, it runs like this:
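Antagonist mode: chenodeoxycholic acid at 50 uM final stimulates a UAS-driven beta-lactamase reporter in HEK 293T FXR-bla cells during 16 h, 37C compound exposure. Read-out is FRET substrate fluorescence after 2 h at room temperature.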

In experiment [19] the target is Vitamin D3 receptor (Homo sapiens) (UniProt P11473). Description: qHTS assay to identify small molecule agonists of the vitamin D receptor (VDR) signaling pathway (AID 743222; calls by dose curve). In short, it runs like this:
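Agonist mode, beta-lactamase reporter: fluorescence from LiveBLAzer B/G FRET substrate (2 h, room temperature) read after 16 h compound treatment at 37 C of VDR-bla cells, which were pre-incubated 4 h after seeding.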

The target is the same in experiment [20]. As to the kind of experiment: qHTS assay to identify small molecule antagonists of the vitamin D receptor (VDR) signaling pathway (AID 743223; active means well fitted inhibition curve with a large enough effect in the signal ratio in the repeat runs, not every such curve was filed as active; the % refers to the signal ratio). In short, it runs like this:
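Beta-lactamase reporter read-out: FRET substrate fluorescence after 2 h at room temperature, following 16 h exposure of VDR-bla cells to test compound plus 3 nM (final) 1alpha,25-dihydroxyvitamin D3 agonist at 37C.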

Eleven compounds from PubChem BioAssay (Tox21) can be followed below.

Records with an inconclusive call do not appear. Active and inactive are the calls of the source. Unless noted, the call rests on the fitted dose curve; in most records, active means well fitted curve in the direction sought with a large enough effect in the repeat runs; inconclusive means weak or mixed curves; inactive means no such curve, though single readings can be large; an effect the other way counts as inactive or inconclusive.

Peroxisome proliferator-activated receptor gamma (Homo sapiens), sequence (P37231 whole entry, looked up): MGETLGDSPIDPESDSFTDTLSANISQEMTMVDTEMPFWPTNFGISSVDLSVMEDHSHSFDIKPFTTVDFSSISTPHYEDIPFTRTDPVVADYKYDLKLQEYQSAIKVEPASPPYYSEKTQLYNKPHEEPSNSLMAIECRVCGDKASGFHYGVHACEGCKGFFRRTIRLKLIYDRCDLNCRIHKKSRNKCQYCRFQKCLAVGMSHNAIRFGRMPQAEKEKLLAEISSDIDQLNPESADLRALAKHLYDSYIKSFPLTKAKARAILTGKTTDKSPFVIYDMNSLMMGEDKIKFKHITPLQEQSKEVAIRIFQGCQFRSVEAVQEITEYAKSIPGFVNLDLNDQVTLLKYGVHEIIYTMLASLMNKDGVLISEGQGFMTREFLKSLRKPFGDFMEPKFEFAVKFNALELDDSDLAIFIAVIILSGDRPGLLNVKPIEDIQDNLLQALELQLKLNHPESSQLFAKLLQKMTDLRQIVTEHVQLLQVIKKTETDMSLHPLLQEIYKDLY
Vitamin D3 receptor (Homo sapiens), sequence (P11473 whole entry, looked up): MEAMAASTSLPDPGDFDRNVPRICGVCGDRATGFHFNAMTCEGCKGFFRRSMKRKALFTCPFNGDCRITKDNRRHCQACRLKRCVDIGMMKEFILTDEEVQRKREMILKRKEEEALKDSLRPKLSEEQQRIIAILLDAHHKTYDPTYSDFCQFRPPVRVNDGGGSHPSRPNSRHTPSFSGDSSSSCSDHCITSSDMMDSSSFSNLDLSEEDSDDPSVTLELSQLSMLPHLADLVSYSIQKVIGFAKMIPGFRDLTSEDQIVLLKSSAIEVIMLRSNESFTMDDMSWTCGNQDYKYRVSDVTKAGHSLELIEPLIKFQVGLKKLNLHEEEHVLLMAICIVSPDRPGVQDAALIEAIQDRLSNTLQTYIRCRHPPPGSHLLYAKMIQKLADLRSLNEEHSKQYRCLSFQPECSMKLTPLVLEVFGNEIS
Bile acid receptor (Homo sapiens), sequence (Q96RI1 whole entry, looked up): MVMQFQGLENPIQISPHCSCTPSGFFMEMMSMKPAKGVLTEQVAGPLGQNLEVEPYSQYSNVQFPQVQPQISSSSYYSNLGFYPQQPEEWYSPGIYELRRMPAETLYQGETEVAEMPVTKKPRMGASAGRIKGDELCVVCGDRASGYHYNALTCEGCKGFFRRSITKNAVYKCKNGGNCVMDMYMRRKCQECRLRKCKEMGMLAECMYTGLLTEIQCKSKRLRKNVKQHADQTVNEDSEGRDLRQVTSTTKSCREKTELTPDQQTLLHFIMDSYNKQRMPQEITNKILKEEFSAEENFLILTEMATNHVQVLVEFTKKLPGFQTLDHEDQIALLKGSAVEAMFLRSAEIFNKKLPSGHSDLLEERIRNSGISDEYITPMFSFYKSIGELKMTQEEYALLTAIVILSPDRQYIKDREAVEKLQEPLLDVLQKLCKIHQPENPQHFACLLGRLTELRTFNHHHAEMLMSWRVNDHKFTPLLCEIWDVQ
Peroxisome proliferator-activated receptor delta (Homo sapiens), sequence (Q03181 whole entry, looked up): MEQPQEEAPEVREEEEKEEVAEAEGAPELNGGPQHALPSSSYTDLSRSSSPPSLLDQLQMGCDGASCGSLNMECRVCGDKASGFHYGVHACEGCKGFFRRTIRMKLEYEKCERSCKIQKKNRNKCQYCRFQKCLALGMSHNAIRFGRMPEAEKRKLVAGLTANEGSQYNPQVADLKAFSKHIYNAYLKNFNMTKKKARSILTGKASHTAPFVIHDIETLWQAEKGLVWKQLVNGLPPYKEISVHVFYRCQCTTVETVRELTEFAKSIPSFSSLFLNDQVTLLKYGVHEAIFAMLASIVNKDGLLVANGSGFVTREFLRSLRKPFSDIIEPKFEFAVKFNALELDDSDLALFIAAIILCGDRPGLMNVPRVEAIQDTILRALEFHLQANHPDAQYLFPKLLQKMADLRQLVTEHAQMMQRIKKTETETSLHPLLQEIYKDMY
Aryl hydrocarbon receptor (Homo sapiens), sequence (P35869 whole entry, looked up): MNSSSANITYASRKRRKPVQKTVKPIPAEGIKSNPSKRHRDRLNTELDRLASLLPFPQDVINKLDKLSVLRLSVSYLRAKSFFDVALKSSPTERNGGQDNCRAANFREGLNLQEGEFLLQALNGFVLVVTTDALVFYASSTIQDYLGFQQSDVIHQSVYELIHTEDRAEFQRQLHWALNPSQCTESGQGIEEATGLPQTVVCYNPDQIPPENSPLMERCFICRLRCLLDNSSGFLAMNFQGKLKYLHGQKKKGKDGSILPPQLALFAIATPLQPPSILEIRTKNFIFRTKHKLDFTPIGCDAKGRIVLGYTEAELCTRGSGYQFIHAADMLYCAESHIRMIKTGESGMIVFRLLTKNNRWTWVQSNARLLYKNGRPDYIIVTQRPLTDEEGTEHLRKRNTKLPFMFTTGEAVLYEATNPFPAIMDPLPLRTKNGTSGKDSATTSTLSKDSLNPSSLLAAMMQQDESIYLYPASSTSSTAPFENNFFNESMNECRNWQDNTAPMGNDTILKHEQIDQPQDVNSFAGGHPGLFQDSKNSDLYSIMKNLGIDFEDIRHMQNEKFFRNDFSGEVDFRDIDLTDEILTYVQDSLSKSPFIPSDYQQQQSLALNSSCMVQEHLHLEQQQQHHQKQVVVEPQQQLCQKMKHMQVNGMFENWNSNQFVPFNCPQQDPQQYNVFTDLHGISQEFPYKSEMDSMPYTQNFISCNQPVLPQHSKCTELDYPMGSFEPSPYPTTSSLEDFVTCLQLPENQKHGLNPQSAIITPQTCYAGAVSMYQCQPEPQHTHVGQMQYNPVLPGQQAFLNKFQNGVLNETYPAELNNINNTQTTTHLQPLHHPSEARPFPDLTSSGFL

With `COc1nn(CSP(=S)(OC)OC)c(=O)s1`, the Potency in [1] is 68.6 µM (active); in experiment [3], 49 µM (active). Besides, the Potency result in [2], in experiment [4], in experiment [5] and in experiment [7] was “inactive” throughout. In [6], the result was inactive.
On to `C/C(=C\c1ccccc1)[N+](=O)[O-]`, for which the Potency in [1] is 21.7 µM (active); in experiment [9], 21.9 µM (active); in [4], 15.4 µM (active); in experiment [5] it was 19.5 µM (active); in experiment [10] it was 13.8 µM (active); in experiment [7], 43.6 µM (active). Further, in [8], the Potency result was “inactive”.
On to `Cc1ccccc1C(=O)Nc1cccc(OC(C)C)c1`, for which the Potency result in experiment [1], in [2], in experiment [11], in experiment [4], in experiment [12] and in experiment [15] was “inactive” each time. The Potency entry in experiment [16] and in [7] was “inactive” in each case. Also, the Potency in [3] is 49 µM (active). Besides, the compound was called inactive in experiment [13] and in experiment [14].
On to `CCc1ccc(C(=O)NN(C(=O)c2cc(C)cc(C)c2)C(C)(C)C)cc1`, for which the figures for the Potency in experiment [1], in experiment [17] and in [18] were 6.86 µM (active), 61.1 µM (active) and 54.9 µM (active), respectively. For the same compound, the Potency entry in experiment [8], in experiment [11], in experiment [3], in experiment [9], in experiment [12] and in experiment [5] was “inactive” in each case. Moreover, the Potency entry in experiment [15], in experiment [16] and in [7] was “inactive” each time. The outcome in [13], in experiment [14], in experiment [19] and in [20] was inactive.
On to `O=C1C(=O)c2cccc3cccc1c23`, for which the Potency entry in experiment [1], in experiment [2], in experiment [11], in experiment [15], in experiment [16] and in [10] was “inactive” in each case. Also, in experiment [7], the Potency entry is “inactive”. For the same compound, the compound was called inactive in experiment [14].
Turning to `O=C(NCc1cccnc1)Nc1ccc([N+](=O)[O-])cc1`, the Potency entry in experiment [1], in experiment [2], in [11], in experiment [9], in experiment [17] and in experiment [4] was “inactive” each time. Besides, the Potency result in [12], in experiment [15] and in experiment [7] was “inactive” throughout. The outcome in [13] was inactive.
With `O=[N+]([O-])c1ccccc1CCl`, the Potency entry in experiment [1], in [2], in [3], in [9], in [4] and in [12] was “inactive” in each case. For the same compound, the Potency entry in [5], in experiment [15], in experiment [18] and in [10] was “inactive” in each case. Moreover, the Potency in [11] was 0.0988 µM (active). For the same compound, the compound was classed as inactive in [13], in [14], in [6] and in [19].
On to `CC(=O)C(C)(C)C`, for which the Potency entry in [1], in experiment [2], in experiment [11], in experiment [3], in experiment [9] and in experiment [17] was “inactive” each time. The Potency result in experiment [5], in [15] and in experiment [10] was “inactive” each time. Besides, the outcome in experiment [13] was inactive.
As for `ClCc1ccccc1`, the Potency result in [1], in [2], in experiment [11], in experiment [9], in [17] and in experiment [4] was “inactive” throughout. The Potency result in experiment [12], in experiment [5], in experiment [15], in [10] and in experiment [7] was “inactive” each time. Besides, the outcome in experiment [14], in experiment [19] and in experiment [20] was inactive.
For the compound `CCOC(=O)CBr`, the Potency result in experiment [1], in [2], in [11], in experiment [3], in experiment [9] and in experiment [17] was “inactive” each time. The Potency result in experiment [4], in experiment [5], in experiment [15] and in experiment [18] was “inactive” each time. For the same compound, the compound was called inactive in experiment [13], in experiment [14], in experiment [6], in experiment [19] and in [20].
For `Nc1ccc([N+](=O)[O-])cc1[N+](=O)[O-]`, the Potency result in experiment [1], in [2], in [11], in experiment [9], in experiment [12] and in experiment [15] was “inactive” each time. Also, in experiment [7], the Potency entry is “inactive”. Moreover, the call in [13], in experiment [14], in [19] and in experiment [20] was inactive.
